# High-throughput results deposited in PubChem BioAssay by several laboratories.
# Y pestis TopoI = inhibitors of Yersinia pestis topoisomerase I; Y. pestis Topo-I cleavage product accumulation, plate reader; activity, % at 10 µM; hit rate 0.064% among 360,000; AID 504884; in the data active = activity above about 50%, passing the limit was not always enough
# PrPC TRFRET = reduces human prion protein on the cell surface; P04156; cell surface PrPC, TR-FRET read-out; inhibition, % at 13.8 µM; hit rate 0.43% among 370,000; in the data active = inhibition above about 24%
# CCHF vOTU inh = blocks the CCHF virus ovarian tumor domain protease | CCHFV vOTU protease, Pep-AMC fluorescence | inhibition, % at 11.5 µM | hit rate 0.55% among 370,000; in the data active = inhibition above about 30%
# Vc quorum ag = quorum light induction in luxS cqsA deficient V. cholerae; V. cholerae BH1578 lux reporter, luminescence, 6 h; activation, % at 18.7 µM; hit rate 0.16% among 350,000; AID 588436; in the data active = activation mostly above about 9.7%, no sharp cut-off
# Hits are given with their value; . = inactive; / = no result shown; + = active, no number. An excerpt weighted towards active compounds, which were near 1.1% of everything screened.
SMILES,Y pestis TopoI,PrPC TRFRET,CCHF vOTU inh,Vc quorum ag
COc1ccccc1N1CCN(Cc2ccsc2)CC1,.,.,.,.
CCOC(=O)Cc1csc(SCC(=O)Nc2cc(Cl)ccc2Oc2ccccc2)n1,67.7,.,.,.
Cc1ccc2c(c1)CC1(CN2C)C(=O)OC2(CCCCC2)OC1=O,.,.,.,16.7
CC1(C)CC(=O)C2=C(C1)NC(=O)CC2c1ccc(F)cc1 (stereo not drawn),.,.,.,30.2
N#Cc1c(NC(=O)c2ccccc2Cl)n(Cc2ccccc2)c2nc3ccccc3nc12,.,.,100.7,.
C=CCn1c(O)c(C=Nc2ccc(N(CC)CC)cc2)c(=O)[nH]c1=O,.,.,40.3,.
COc1ccccc1-c1nnn(CC#N)n1,.,.,.,20.0
CCCCN(CCCC)C(=O)C1(P(=O)(c2ccccc2)c2ccccc2)CCC1,54.6,.,.,.
CCCCCCCCN1[C@@H](CC(C)=O)c2cc(C(F)(F)F)ccc2S1(=O)=O,66.3,.,.,.
COc1ccc(NC(=O)/C(Cl)=C(/Cl)S(=O)Cc2ccc(Cl)cc2)cn1 (stereo not drawn),.,28.7,.,.
COc1ccccc1NC(=O)CSc1nc2c(oc3ccccc32)c(=O)n1C,.,.,.,.
O=C(CC(=O)N/N=C\c1c(Cl)cccc1Cl)NCc1ccccc1,.,.,.,5.6
Cc1ccc(NC(=O)Cn2cc3c(n2)CCC(C)C3)cc1 (stereo not drawn),.,.,.,.
C#CCSc1nnnn1-c1ccc(OCC)cc1,.,.,.,606.8
C=CCOc1ccc(/C=C/C(=O)OCC(=O)NCCCc2ccccc2)cc1,52.6,.,.,.
Cc1ccc(N=Nc2c(N)[nH]n3c(=O)cc(-c4ccccc4)nc23)cc1,.,.,.,32.1
Cc1c(Br)c([N+](=O)[O-])nn1C(C)C(=O)Nc1ccc2c(c1)OCO2 (stereo not drawn),.,.,.,55.2
C=C1CCN([C@@H](C)C(=O)NCc2ccc(OC)cc2)S(=O)(=O)c2ccccc21,.,.,.,.
O=C1OCC(c2ccccc2)=C1c1ccc(S(=O)(=O)N2CCOCC2)s1,.,.,.,16.7
Cc1ccc(-c2cc(-c3ccccc3)cc(-c3ccccc3)[n+]2-c2ccccc2)cc1,.,27.1,.,.
Cc1cccnc1NC(=O)CNC(=O)C12CC3CC(CC(C3)C1)C2,.,.,.,.
O=C(Cc1cccc2ccccc12)OCn1nnc2ccccc2c1=O,.,.,.,.
CCC12CN3CC(CC)(CN(C1)C3c1cccnc1)C2=O (stereo not drawn),.,.,.,16.7
N#Cc1cc(NC2CCCC2)c([N+](=O)[O-])cc1C#N,.,.,.,.
COc1ccc2c(c1)Cc1sc(NC(C)=O)nc1-2,.,.,81.0,.
SMILES,Y pestis TopoI,PrPC TRFRET,CCHF vOTU inh,Vc quorum ag
COc1ccc(C2CC(=O)c3cnc(Nc4cc(C)cc(C)c4)nc3C2)cc1 (stereo not drawn),.,.,.,.
CC1(C)Cc2ccccc2-c2nnc(SCC(=O)Nc3ccc4c(c3)OCO4)n21,.,25.9,.,.
O=C(NCCn1cc(SCc2ccccc2)c2ccccc21)c1ccccc1F,50.2,.,.,.
Cn1c(SCC(=O)Nc2ccc3cn[nH]c3c2)nnc1-c1cccs1,.,.,.,/
CC(C)NC(=O)c1ccccc1S(=O)(=O)c1ccccc1C#N,.,.,.,.
O=C(Nc1cccc(S(=O)(=O)Nc2ccc(Cl)cc2)c1)c1ccc(Cl)nc1,.,29.5,.,.
CSc1ccccc1NC(=O)COC(=O)c1ccccc1Cc1ccccc1,61.9,.,.,.
O=C(O)COc1ccc(Br)cc1C(c1c(C(=O)O)[nH]c2ccccc12)c1c(C(=O)O)[nH]c2ccccc12,.,/,/,.
NC(=NCc1ccccc1)NN=Cc1ccnc2ccccc12,/,.,.,/
Cc1ccc(S(=O)(=O)N2CCN(C(=O)CSC3CCCC3)CC2)c(C)c1,.,.,.,.
COc1cc(/C=C(/C(=O)O)c2ccc(-c3ccccc3)cc2)cc(OC)c1OC,.,.,.,.
COc1ccc2cc(CNCCOCCOCCNCc3ccc4cc(OC)ccc4c3)ccc2c1,.,32.1,.,.
COc1ccc(CSCC(=O)N/N=C/c2ccccc2OCc2ccccc2)cc1,.,.,.,.
CCC(=O)N(CCCN(C)C)c1nc(-c2cc(OC)ccc2OC)cs1,.,.,.,.
Cc1ccc(-c2nnc(SCC#CCOC(=O)c3cccs3)o2)cc1,55.7,.,.,.
CN1/C(=C\C=C2/SC(=S)NC2=O)C(C)(C)c2ccccc21,.,.,.,.
Cn1c(=O)c2[nH]c(CCC3CCCC3)nc2n(C)c1=O,.,.,.,.
Cc1ccc(S(=O)(=O)CCC(=O)OCCOc2ccc(Br)cc2)cc1,.,.,.,.
COc1ccc(CNC(=O)C2CCN(C(=O)[C@@H](CC(C)C)NC(=O)OC(C)(C)C)CC2)cc1,.,.,.,16.7
CCCCc1c(-c2ccccc2OC)ncn1CCc1ccccc1OC,/,.,.,/
CCN(CC)CCn1c(=N)n(CCO)c2ccccc21,.,.,.,.
CCCCCCCCN1C(=O)[C@@H](CC(=O)N2CCCC2)C[C@@]2(C(=O)OC)C1=C[C@H](C1CCCC1)O[C@@H]2C,/,.,.,/
COc1ccc(F)cc1-c1cc(NC=O)c2ncc(-c3cccc(C(=O)N(C)C)c3)n2c1,.,.,.,.
COc1ccccc1C(=O)OCC#CCSc1nnc(-c2cccc3ccccc23)o1,51.8,.,.,.
COc1ccc(-c2nc3c(c(=O)[nH]c(=O)n3Cc3ccccc3)n2Cc2ccccc2)cc1,64.5,.,.,.
SMILES,Y pestis TopoI,PrPC TRFRET,CCHF vOTU inh,Vc quorum ag
COc1ccc(OC)c(NC(=O)C2=C(C)Nc3ncnn3C2c2cccs2)c1 (stereo not drawn),.,.,.,+
O=C(NCc1ccco1)C(=O)NCC1OCCN1S(=O)(=O)c1cc(F)ccc1F (stereo not drawn),.,.,.,.
CC1=CC(=C2C(=O)NC(=S)NC2=O)C=C(C(F)(F)F)N1Cc1ccccc1,.,.,.,266.6
CCc1ccc(OCC(=O)OCC(=O)NC2CCCC(C)C2C)cc1 (stereo not drawn),.,.,.,.
C(=C\CSc1nnnn1-c1ccccc1)/CSc1nnnn1-c1ccccc1,60.2,.,.,.
CSc1ccccc1N=CC1=C(O)CC(C)(C)CC1=O,.,.,.,17.9
C=CC[C@@H](CC(=O)N(CCO)Cc1ccccc1)C(=O)N[C@H](COC(=O)[C@@H](CC=C)Cc1ccc(F)cc1)Cc1c[nH]c2ccccc12,.,.,.,.
Nc1ncnc2c(C3OC(CO)C(O)C3O)scc12 (stereo not drawn),.,54.9,.,.
CS(=O)(=O)c1nc(-c2ccccc2)cc(C(F)(F)F)n1,.,28.9,.,.
N#C/C(=C(/O)c1ccc([N+](=O)[O-])o1)c1nc2ccccc2[nH]1,.,.,.,34.6
